# A structure can be active in one record and inactive in another. Activity calls are given as the source filed them. How the source made its calls: active means hit-call score of the fitted dose curve at least 0.9, where 1 is the maximum; inactive means score below 0.9.
# Read-out: Matrix Metallopeptidase 1 (MMP1), MMP1 (gene 4312)
# Experiment: BSK_BF4T_MMP1: BioMAP Diversity Plus: BF4T Assay for Matrix Metallopeptidase 1 (MMP1) Biomarker Activity (AID 2284270)
# Details: primary human bronchial epithelial cells with fibroblasts
# Protocol: BSK_BF4T is a cell-based, multiplexed-readout assay that uses bronchial epithelial cells and dermal fibroblasts, a human vascular primary cell, with measurements taken at 24 hours after chemical dosing in a microplate: 96-well plate.BSK_BF4T_MMP1 is an assay component measured in the BSK_BF4T assay. It measures MMP-1 antibody related to regulation of gene expression using ELISA technology.Data from the assay component BSK_BF4T_MMP1 was analyzed at the endpoint, BSK_BF4T_MMP1, in the positive analysis fitting direction relative to DMSO as the negative control and baseline of activity. Using a type of binding reporter, gain or loss-of-signal activity can be used to understand protein changes. To generalize the intended target to other relatable targets, this assay endpoint is annotated to the 'protease' intended target family, where the subfamily is 'matrix metalloproteinase'.
# The levels of cell surface (or secreted, indicated by the prefix "s") biomarker endpoints were measured by ELISA. Overt cytotoxicity to cells in confluent adherent cultures (all systems other than the BT system) was assessed by measuring total protein levels using sulforhodamine B (SRB) staining in parallel cultures at the time of biomarker measurements, indicated as SRB endpoints. For proliferation assays for adherent cell types, individual cell types are cultured at sub-confluence and relative cell numbers quantified by SRB staining at time points optimized for each system (48 h: 3C and CASM3C systems; 72 h: BT and HDF3CGF systems; 96 h: SAg system). SRB was performed by staining cells with 0.1% SRB after fixation with 10% TCA and reading wells at 560 nm.Viability and proliferation of PBMC (T cells) was quantified by Alamar Blue reduction for the SAg and BT systems. For PBMC viability (referred to as PBMC Cytotoxicity within the assay endpoint names), cells were plated (75,000/well in a 96-well plate) and then chemical samples added for 1 h before addition of activators, SEB and TSST-1 (20 ng/mL final concentration each). Cells were incubated for 90 h. Then, Alamar Blue (20 uL/well) (Invitrogen, Cat DAL1100) was added for 6 h, and the plates were read with a fluorescence microplate reader at 546/580 nm (excitation/emission). For PBMC proliferation, cells were plated and activated as above but incubated for only 16 h prior to addition of Alamar Blue. Plates were read after 6 h.
Compound,outcome,AC50
O=C(O)C(F)(F)C(F)(F)C(F)(F)C(F)(F)C(F)(F)C(F)(F)C(F)(F)C(F)(F)C(F)(F)C(F)F,inactive,49.7 µM (active)
OCCCC(F)(F)C(F)(F)C(F)(F)C(F)(F)C(F)(F)C(F)(F)C(F)(F)F,inactive,46.8 µM (active)
O=S(=O)(OCCOC(F)(F)F)C(F)(F)F,inactive,
C=CC(=O)OCC(F)(F)C(F)(F)C(F)(F)C(F)(F)COC(=O)C=C,inactive,
O=C(CC(=O)C(F)(F)C(F)(F)F)C(F)(F)F,inactive,
C=C(C)C(=O)OCC(F)(F)C(F)(F)C(F)(F)C(F)(F)C(F)(F)C(F)(F)C(F)(F)F,inactive,
FC(F)(F)C(F)(F)C(F)(F)C(F)(F)C(F)(F)C(F)(F)CC1CO1 (stereo not given),inactive,
O=P(O)(O)OCCC(F)(F)C(F)(F)C(F)(F)C(F)(F)C(F)(F)C(F)(F)F,inactive,
COC(=O)CCC(F)(F)C(F)(F)C(F)(F)C(F)(F)F,inactive,
FC(F)(F)C(F)(F)C(F)(F)C(F)(F)C(F)(F)C(F)(F)CCS,inactive,
O=S(=O)(OCC(F)F)C(F)(F)F,inactive,
O=C(Cl)C(F)(F)C(F)(F)C(F)(F)C(F)(F)C(F)(F)C(F)(F)C(F)(F)C(F)(F)F,inactive,55.2 µM (active)
FC(F)(Br)C(F)(F)C(F)(F)C(F)(F)C(F)(F)C(F)(F)Br,inactive,
O=C(O)C(F)(F)C(F)(F)C(F)F,inactive,
O=C(O)C(F)(F)C(F)(F)OC(F)(F)F,inactive,
N=C(N)C(F)(F)C(F)(F)C(F)(F)C(F)(F)C(F)(F)C(F)(F)C(F)(F)F,inactive,
O=C(O)C(F)(F)C(F)(F)C(F)(F)C(F)(F)C(F)(F)C(F)(F)C(F)(F)C(F)(F)C(F)(F)C(F)(F)C(F)(F)C(F)(F)F,inactive,
O=C(O)C(F)(OC(F)(F)C(F)(OC(F)(F)C(F)(OC(F)(F)C(F)(F)C(F)(F)F)C(F)(F)F)C(F)(F)F)C(F)(F)F (stereo not given),inactive,
CCCCCCCCC(F)(F)C(F)(F)C(F)(F)C(F)(F)C(F)(F)C(F)(F)F,inactive,

Compound,outcome,AC50
OCC(F)(F)C(F)(F)C(F)(F)C(F)(F)C(F)(F)C(F)(F)F,inactive,
C=CC(F)(F)C(F)(F)C(F)(F)C(F)(F)C(F)(F)C(F)(F)C(F)(F)C(F)(F)C=C,inactive,
OCCCC(F)(F)C(F)(F)C(F)(F)F,inactive,
C=C(C)C(=O)OCCC(F)(F)C(F)(F)C(F)(F)C(F)(F)C(F)(C(F)(F)F)C(F)(F)F,inactive,
CC(C)(C)C(=O)CC(=O)C(F)(F)C(F)(F)C(F)(F)F,inactive,
C=CC(F)(F)C(F)(F)C(F)(F)C(F)(F)C(F)(F)C(F)(F)C(F)(F)C(F)(F)F,inactive,
O=S(=O)(O)C(F)(F)C(F)(F)C(F)(F)C(F)(F)C(F)(F)C(F)(F)C(F)(F)F,inactive,
OCC(F)(F)C(F)(F)C(F)(F)C(F)F,inactive,
FC(F)(F)C(F)(F)C(F)(F)C(F)(F)C(F)(F)C(F)(F)C(F)(F)C(F)(F)CCS,inactive,
OCC(F)(F)C(F)(F)C(F)(F)F,inactive,
O=C(O)C(F)(F)C(F)(F)C(F)(F)C(F)(F)F,inactive,
FC(F)(F)C(F)(F)C(F)(F)C(F)(F)C(F)(F)C(F)(F)C(F)(F)I,inactive,
OCC(F)(F)C(F)(F)C(F)(F)C(F)(F)C(F)(F)C(F)F,inactive,
NC(=O)C(F)(F)C(F)(F)C(F)(F)C(F)(F)F,inactive,
O=C(O)C=C(C(F)(F)F)C(F)(F)F,inactive,
FC(F)(F)C(F)(F)C(F)(F)N(C(F)(F)C(F)(F)C(F)(F)F)C(F)(F)C(F)(F)C(F)(F)F,inactive,
C=C(C)C(=O)OCC(F)(F)C(F)(F)C(F)(F)F,inactive,
O=C(O)C(F)(F)C(F)(F)C(F)(F)F,inactive,

# Reference: PubChem BioAssay (EPA / NIEHS)
